Here are results for three compounds from PubChem BioAssay AID651871 (Sanford-Burnham Center for Chemical Genomics, 2012).

The structures appear in SMILES notation. Where “and” joins values, the source holds several entries; their conditions need not be identical. Equal entries are not always repeated.

This assay relates to H9c2. Description: protection of cardiomyocytes from stress damage, SAR follow-up, cell-based, panel, H9c2 and HL-1, ATP luminescence, set 2 (AID 651871).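 Also: cells exposed to stressor for 2 h before ATP readout; reference of the scale not given here.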 The following applies: H9c2/HL-1 cardiomyocytes, 2-deoxyglucose stress, with 2-deoxyglucose; run 1, at 79 µM (top of the series).
As to `CCOC(=O)c1cccc(NC(=O)CNC(=O)c2cc(-c3cc(OC)c(OC)c(OC)c3)nc3ccccc23)c1`, the activity (protection/inhibition) was 92.1%.

Consider `COc1ccc2c(c1OC)C(=O)N1c3ccccc3C(=O)N(Cc3cccc(Cl)c3Cl)C21` (stereo not drawn), for which the activity (protection/inhibition) was 80.3% and 69.7% and -3.54%.

With `COc1ccc2nc(-c3cc(OC)c(OC)c(OC)c3)cc(C(=O)NCC(=O)Nc3ccc(C(C)=O)cc3)c2c1`, the activity (protection/inhibition) is 74.1%.
